Where “and” joins values, the source holds several entries; their conditions need not be identical. Equal values may be shown once. The campaign covered roughly 5,500 compounds. About 2,000 (36%) were called active. Another 18% or so got no clear call; they are omitted. No stated cut-off is given here; in the data, active means normalized growth mostly below about 0.91 (no sharp cut-off); inconclusive means no clear call, values can overlap the other calls; inactive means mostly above about 0.92. The list shows a part of the results.
Test: chemical genetic growth profiling, strain panel (AID 1159580);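 further: tested at 20 µM; growth read once vehicle control cultures reached saturation at 30 °C; 1 = growth at the plate median or of vehicle wells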
Settings: growth OD

Measured: normalized growth

CC(C)C(=O)Nc1ccc([N+](=O)[O-])c(C(F)(F)F)c1
active: S. cerevisiae deletion strains, locus YKR001C, strain vps1, stronger effect = lower value 0.837
inactive: S. cerevisiae deletion strains, locus YKL009W, strain mrt4, stronger effect = lower value 0.984 | S. cerevisiae deletion strains, locus YKL068W, stronger effect = lower value 0.984 | S. cerevisiae deletion strains, locus YKL085W, strain MDH1 (second series), stronger effect = lower value 0.987 | S. cerevisiae deletion strains, locus YKL085W, strain MDH1, stronger effect = lower value 0.987 | S. cerevisiae deletion strains, locus YKL160W, strain elf1, stronger effect = lower value 1 | S. cerevisiae deletion strains, locus YKL190W, strain CNB1, stronger effect = lower value 0.992 | S. cerevisiae deletion strains, locus YKR026C, strain gcn3, stronger effect = lower value 1.01 | S. cerevisiae deletion strains, locus YKR091W, strain srl3, stronger effect = lower value 1.01 | S. cerevisiae deletion strains, locus YLL001W, strain dnm1, stronger effect = lower value 1.03 | S. cerevisiae deletion strains, locus YLL026W, stronger effect = lower value 1.02 | S. cerevisiae deletion strains, locus YLL041C, strain sdh2, stronger effect = lower value 1.01 | S. cerevisiae deletion strains, locus YLR027C, strain aat2, stronger effect = lower value 1.02 | S. cerevisiae deletion strains, locus YLR039C, strain RIC1, stronger effect = lower value 0.826 | S. cerevisiae deletion strains, locus YLR058C, strain SHM2, stronger effect = lower value 0.99 | S. cerevisiae deletion strains, locus YLR102C, strain apc9, stronger effect = lower value 0.968 | S. cerevisiae deletion strains, locus YLR113W, strain HOG1, stronger effect = lower value 0.93 | S. cerevisiae deletion strains, locus YLR221C, strain rsa3, stronger effect = lower value 1.04 | S. cerevisiae deletion strains, locus YLR258W, strain gsy2, stronger effect = lower value 1.02 | S. cerevisiae deletion strains, locus YLR262C, strain YPT6 (second series), stronger effect = lower value 1.01 | S. cerevisiae deletion strains, locus YLR262C, strain YPT6, stronger effect = lower value 0.899 | S. cerevisiae deletion strains, locus YLR268W, strain sec22, stronger effect = lower value 0.96 | S. cerevisiae deletion strains, locus YLR320W, strain mms22, stronger effect = lower value 1.03 | S. cerevisiae deletion strains, locus YLR330W, strain CHS5, stronger effect = lower value 0.987 | S. cerevisiae deletion strains, locus YLR342W, strain FKS1 (second series), stronger effect = lower value 0.96 | S. cerevisiae deletion strains, locus YLR342W, strain FKS1, stronger effect = lower value 1.01 | S. cerevisiae deletion strains, locus YLR357W, strain rsc2, stronger effect = lower value 1.09 | S. cerevisiae deletion strains, locus YLR370C, strain arc18, stronger effect = lower value 1.03 | S. cerevisiae deletion strains, locus YLR371W, strain rom2, stronger effect = lower value 0.974 | S. cerevisiae deletion strains, locus YLR384C, strain iki3, stronger effect = lower value 1.03 | S. cerevisiae deletion strains, locus YLR418C, strain cdc73, stronger effect = lower value 0.896 | S. cerevisiae deletion strains, locus YML016C, strain PPZ1, stronger effect = lower value 0.981 | S. cerevisiae deletion strains, locus YML032C, strain rad52, stronger effect = lower value 0.974 | S. cerevisiae deletion strains, locus YML120C, strain ndi1, stronger effect = lower value 1.01 | S. cerevisiae deletion strains, locus YML124C, strain tub3, stronger effect = lower value 0.972 | S. cerevisiae deletion strains, locus YMR058W, strain fet3, stronger effect = lower value 1.03 | S. cerevisiae deletion strains, locus YMR078C, strain ctf18, stronger effect = lower value 0.976 | S. cerevisiae deletion strains, locus YMR125W, strain sto1, stronger effect = lower value 1.03 | S. cerevisiae deletion strains, locus YMR129W, stronger effect = lower value 1.02 | S. cerevisiae deletion strains, locus YMR205C, strain PFK2, stronger effect = lower value 1.02 | S. cerevisiae deletion strains, locus YMR223W, strain ubp8, stronger effect = lower value 0.982 | S. cerevisiae deletion strains, locus YMR231W, strain pep5, stronger effect = lower value 1.03 | S. cerevisiae deletion strains, locus YMR263W, strain SAP30, stronger effect = lower value 0.982 and 1 | S. cerevisiae deletion strains, locus YMR307W, strain GAS1, stronger effect = lower value 0.832 | S. cerevisiae deletion strains, locus YNL067W, strain RPL9B, stronger effect = lower value 0.99 | S. cerevisiae deletion strains, locus YNL071W, strain lat1, stronger effect = lower value 1.02 | S. cerevisiae deletion strains, locus YNL128W, strain TEP1, stronger effect = lower value 1.01 | S. cerevisiae deletion strains, locus YNL153C, strain GIM3, stronger effect = lower value 0.99 and 0.977 | S. cerevisiae deletion strains, locus YNL175C, strain NOP13, stronger effect = lower value 0.977 | S. cerevisiae deletion strains, locus YNL183C, strain NPR1, stronger effect = lower value 0.91 | S. cerevisiae deletion strains, locus YNL197C, strain WHI3, stronger effect = lower value 0.968 | S. cerevisiae deletion strains, locus YNL209W, strain ssb2, stronger effect = lower value 1.01 | S. cerevisiae deletion strains, locus YNL224C, strain SQS1, stronger effect = lower value 0.96 | S. cerevisiae deletion strains, locus YNL233W, strain BNI4, stronger effect = lower value 0.955 | S. cerevisiae deletion strains, locus YNL248C, strain rpa49, stronger effect = lower value 1.06 | S. cerevisiae deletion strains, locus YNL250W, strain rad50, stronger effect = lower value 0.989 | S. cerevisiae deletion strains, locus YNL271C, strain bni1, stronger effect = lower value 0.975 | S. cerevisiae deletion strains, locus YNL298W, strain CLA4, stronger effect = lower value 0.978 | S. cerevisiae deletion strains, locus YNL307C, strain MCK1, stronger effect = lower value 0.958 | S. cerevisiae deletion strains, locus YNL322C, strain KRE1 (second series), stronger effect = lower value 1.02 | S. cerevisiae deletion strains, locus YNL322C, strain KRE1, stronger effect = lower value 0.997 and 1.04 | S. cerevisiae deletion strains, locus YNR049C, strain mso1, stronger effect = lower value 1.02 | S. cerevisiae deletion strains, locus YNR052C, strain pop2, stronger effect = lower value 0.978 | S. cerevisiae deletion strains, locus YOL006C, strain TOP1, stronger effect = lower value 0.851 | S. cerevisiae deletion strains, locus YOL012C, strain htz1 1.09 | S. cerevisiae deletion strains, locus YOL147C, strain pex11, stronger effect = lower value 0.978 | S. cerevisiae deletion strains, locus YOR001W, strain rrp6, stronger effect = lower value 1.05 | S. cerevisiae deletion strains, locus YOR061W, strain CKA2, stronger effect = lower value 0.987 | S. cerevisiae deletion strains, locus YOR069W, strain VPS5, stronger effect = lower value 0.99 | S. cerevisiae deletion strains, locus YOR070C, strain gyp1, stronger effect = lower value 1 | S. cerevisiae deletion strains, locus YOR080W, strain dia2, stronger effect = lower value 1.03 | S. cerevisiae deletion strains, locus YOR083W, strain WHI5 (second series), stronger effect = lower value 0.9 | S. cerevisiae deletion strains, locus YOR083W, strain WHI5, stronger effect = lower value 0.999 | S. cerevisiae deletion strains, locus YOR106W, strain vam3, stronger effect = lower value 1.04 | S. cerevisiae deletion strains, locus YOR136W, strain idh2, stronger effect = lower value 0.981 | S. cerevisiae deletion strains, locus YOR144C, strain elg1, stronger effect = lower value 0.966 | S. cerevisiae deletion strains, locus YOR184W, strain ser1, stronger effect = lower value 0.939 | S. cerevisiae deletion strains, locus YOR231W, strain MKK1, stronger effect = lower value 0.952 | S. cerevisiae deletion strains, locus YOR265W, strain rbl2, stronger effect = lower value 1 | S. cerevisiae deletion strains, locus YOR270C, strain vph1, stronger effect = lower value 1.03 | S. cerevisiae deletion strains, locus YOR290C, strain snf2, stronger effect = lower value 1.02 | S. cerevisiae deletion strains, locus YOR316C, strain cot1, stronger effect = lower value 0.977 | S. cerevisiae deletion strains, locus YPL051W, strain arl3, stronger effect = lower value 1 | S. cerevisiae deletion strains, locus YPL055C, strain LGE1, stronger effect = lower value 0.953 and 1.01 | S. cerevisiae deletion strains, locus YPL078C, strain atp4, stronger effect = lower value 1 | S. cerevisiae deletion strains, locus YPL106C, strain sse1, stronger effect = lower value 1.01 | S. cerevisiae deletion strains, locus YPL240C, strain hsp82, stronger effect = lower value 1 | S. cerevisiae deletion strains, locus YPL241C, strain CIN2, stronger effect = lower value 0.985 and 1 | S. cerevisiae deletion strains, locus YPL256C, strain CLN2, stronger effect = lower value 0.991 | S. cerevisiae deletion strains, locus YPR119W, strain clb2, stronger effect = lower value 0.973 | S. cerevisiae deletion strains, locus YPR141C, strain kar3, stronger effect = lower value 0.98 | S. cerevisiae deletion strains, locus YPR163C, strain tif3, stronger effect = lower value 0.987 | S. cerevisiae deletion strains, locus YPR167C, strain met16, stronger effect = lower value 0.984 | S. cerevisiae deletion strains, strain wtn01, stronger effect = lower value 0.954 | S. cerevisiae strains, strain wild type, stronger effect = lower value 0.986
